The values below come from PubChem BioAssay AID488841 (Sanford-Burnham Center for Chemical Genomics, 2010).

In all, about 1,400 compounds went through this assay and about 380 (27%) were called active. This is one part of the list. A number with no mark means an inactive call.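 Rule for the calls: active = mean inhibition above 50% across duplicate retests at 10 µM; inactive = the rest.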

This test is described as follows: inhibition of NALP1/ASC/caspase-1 reporter signal in yeast, confirmation, NALP1 inhibitor project, S. cerevisiae, luminescence, single concentration (AID 488841).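 Note: plate controls were DMSO in galactose medium for no effect and cells in plain SD medium for full effect.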 Conditions: S. cerevisiae NALP1/ASC/Caspase-1 reporter, beta-gal luminescence; at 10 µM; stronger effect = higher value.
For orientation: inhibition means the change of the read-out against control, counted positive when it falls. On to `CCCCN(Cc1ccccc1)C1CCN(CCc2ccccc2)CC1`, for which the inhibition is 55.1% (active).
As to `COCCNCCOc1ccc(C(C)(C)c2ccccc2)cc1`, the inhibition was 50.5% (active).
As for `Clc1ccc2nc3c(c(-c4ccccc4)c2c1)CNCC3`, the inhibition was 46%.
In the case of `CCCCCn1c(=O)c(C(=O)Nc2nc3ccccc3[nH]2)c(O)c2ccccc21`, the inhibition was 23.1%.
In the case of `c1ccc2sc(NC3=NCCN3)nc2c1`, the inhibition was 99.8% (active).
For the compound `CNC(=O)Oc1ccc2ncccc2c1`, the inhibition was 35.5%.
Under `Cc1ccc(C)c(NC(=S)NCCc2cnc[nH]2)c1` stands 23.7%; under `Cc1ccc(/C=C2\C(=O)NC(=O)N(CC3CCCO3)C2=O)s1` (centres undefined), 36.6%; under `C[C@H]1C[C@@H](C)C(=O)[C@@H]([C@H](O)CC2CC(=O)NC(=O)C2)C1`, 99.8% (active).
As to `N#CCCn1cc(C(=O)NCc2ccccc2)c(-c2ccccc2)n1`, the inhibition was 37.1%.
With `CC(C)CCn1c(=O)c(C(=O)NCc2ccco2)c(O)c2ccccc21`, the inhibition was 35%.
With `CN1C2CCC1/C(=C/c1ccccn1)C(=O)/C2=C\c1ccccn1`, the inhibition is 98% (active).
On to `CC1CCCC(C)N1/N=C/c1c[nH]c2ccc(Br)cc12` (centres undefined), for which the inhibition is 19.6%.
Regarding `Nc1ccc(C2(c3ccc(N)cc3)CN3CCC2CC3)cc1`, the inhibition is 25.7%.
`CN1CCN(c2ccc(N)c(N3CCN(C)CC3)c2)CC1`: the inhibition is 33.6%.
Turning to `CCOCCN1CCN(c2nnc3n2-c2ccc(Cl)cc2C(c2ccccc2Cl)=NC3)CC1`, the inhibition was 32.9%.
`COc1cc2c(cc1OC)CN(c1ccc([N+](=O)[O-])c(C(F)(F)F)c1)CC2`: the inhibition is 45.4%.
In the case of `Nc1c2c(nc3sc4c(c13)CCCC4)CCCCC2`, the inhibition was 40.5%.
Consider `CCOc1cc(CNCCc2c[nH]c3ccccc23)cc(Cl)c1OCC`, for which the inhibition was 48%.
As to `O=C(c1cc2c(s1)-c1ccccc1OC2)N1CCC2(CC1)OCCO2`, the inhibition is 35.5%.
Turning to `CC(Cc1ccccc1)NC(=O)/C=C/c1ccc(Cl)cc1` (centres undefined), the inhibition was 50% (active).
For the compound `O=C1/C(=C/c2cc3c(cc2Cl)OCO3)N2CCC1CC2`, the inhibition is 47.5%.
In the case of `COc1cc(/C=C(/C)[N+](=O)[O-])ccc1OCc1ccccc1Cl`, the inhibition is 73.4% (active).
Regarding `Cc1ccc(S(=O)(=O)NC(CC(=O)N2CCC3(CC2)OCCO3)c2ccco2)cc1` (centres undefined), the inhibition was 37.2%.
Take `O=C1/C(=C/c2cccc([N+](=O)[O-])c2)N2CCC1CC2`: the inhibition is 46.3%.
As to `Cc1cccc(N2C(=O)NC(=O)/C(=C/c3ccc([N+](=O)[O-])o3)C2=O)c1`, the inhibition is 31.1%.
As to `Nc1c2c(nc3sc4c(c13)CCCCC4)CCCC2`, the inhibition is 84.5% (active).
Under `CSc1ncc(Cl)c(C(=O)O)n1` (tested in a mixture with another compound) stands 21.1%; under `CN[C@H]1C[C@H]2O[C@@](C)([C@H]1OC)n1c3ccccc3c3c4c(c5c6ccccc6n2c5c31)C(=O)NC4`, 99.7% (active).
As for `CN1/C(=C\C=C\C2=[N+](C)c3ccc4ccccc4c3C2(C)C)C(C)(C)c2ccccc21`, the inhibition is 100% (active).
On to `O=C(c1ccccc1)C(CN1CCCC1)c1ccccc1` (centres undefined), for which the inhibition was 27.6%.
Under `CC(Cc1ccccc1Sc1ccccc1)N(C)C` (centres undefined) stands 34.8%; under `Nc1cc(Cl)c2nonc2c1[N+](=O)[O-]`, 62.5% (active).
As to `Cc1ccc(-c2nc(N3CCOCC3)s[n+]2-c2ccccc2)cc1`, the inhibition is 40.2%.
`Fc1ccc(C(OCCN2CCCC2)c2ccc(Br)cc2)cc1` (centres undefined): the inhibition is 49.5%.
Take `Cc1cc2ccccn2c1C(C[N+](=O)[O-])c1c(F)cccc1Cl` (centres undefined): the inhibition is 71% (active).
With `Cc1ccc(Cn2cc(C=O)c(-c3ccc(C)cc3)n2)cc1`, the inhibition is 59.5% (active).
With `CC1(C)C[C@H]2C=C(C=O)[C@]3(C=O)C[C@]3(C)[C@H]2C1`, the inhibition is 32.4%.
In the case of `CC(C)NS(=O)(=O)c1ccc(OCC(=O)N2CCN(C)CC2)cc1`, the inhibition is 4.2%.
